# Measured values taken from US20140271602, “NUCLEOTIDE-SPECIFIC RECOGNITION SEQUENCES FOR DESIGNER TAL EFFECTORS” (THE BROAD INSTITUTE INC., published 2014).
# Biological target: T1, TALE1-NH (CACNA1C site 1 activator) (Xanthomonas (engineered), UniProt P14727 SEQ:1-983)
# T1 chain: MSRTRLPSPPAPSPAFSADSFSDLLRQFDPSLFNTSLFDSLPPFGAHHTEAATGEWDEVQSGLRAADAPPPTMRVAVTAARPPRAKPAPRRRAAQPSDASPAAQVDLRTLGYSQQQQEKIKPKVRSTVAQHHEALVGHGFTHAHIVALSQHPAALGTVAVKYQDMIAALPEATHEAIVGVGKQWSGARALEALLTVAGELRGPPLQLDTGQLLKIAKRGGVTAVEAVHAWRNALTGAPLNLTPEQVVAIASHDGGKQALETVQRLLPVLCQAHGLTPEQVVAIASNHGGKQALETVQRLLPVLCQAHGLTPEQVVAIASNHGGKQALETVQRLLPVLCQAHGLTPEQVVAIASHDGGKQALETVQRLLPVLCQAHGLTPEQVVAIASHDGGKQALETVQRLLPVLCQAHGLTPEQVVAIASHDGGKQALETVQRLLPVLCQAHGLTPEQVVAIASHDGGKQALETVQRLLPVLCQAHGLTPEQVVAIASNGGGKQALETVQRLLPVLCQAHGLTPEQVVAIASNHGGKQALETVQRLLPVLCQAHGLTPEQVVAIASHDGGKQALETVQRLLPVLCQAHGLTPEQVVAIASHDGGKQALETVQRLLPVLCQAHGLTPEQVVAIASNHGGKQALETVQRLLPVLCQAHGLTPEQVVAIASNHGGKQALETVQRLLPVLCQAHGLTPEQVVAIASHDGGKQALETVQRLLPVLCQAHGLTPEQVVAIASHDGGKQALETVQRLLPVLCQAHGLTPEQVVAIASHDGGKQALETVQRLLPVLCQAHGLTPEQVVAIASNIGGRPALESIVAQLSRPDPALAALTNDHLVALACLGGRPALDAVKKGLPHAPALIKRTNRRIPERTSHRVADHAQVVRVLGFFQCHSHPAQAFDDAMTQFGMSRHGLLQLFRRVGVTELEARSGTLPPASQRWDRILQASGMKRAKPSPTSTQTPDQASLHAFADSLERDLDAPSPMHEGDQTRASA
# Assay: cell_activity; luciferase reporter
# Details: tags: VP64, 2A-GFP; dsDNA, one strand shown
# Experimental: TALEs using NN, NK, NH, and HN as the G-targeting RVD were synthesized to target two distinct 18 bp target sites in the human CACNA1C locus. Changes in mRNA are measured using qRT-PCR as described previously. VP64, VP64 transcription activation domain. All results are collected from three independent experiments in HEK 293FT cells. Error bars indicate s.e.m.; n=3. FIG. 19(b) discloses SEQ ID NOS 63 and 62, respectively, in order of appearance.
# To determine whether NH and HN are suitable replacements for NN as the G-specific RVD, specificity and activity strength of NN, NK, NH, and HN were directly compared. Two 18 bp targets within the CACNA1C locus in the human genome were chosen and four TALEs for each target were constructed, using NN, NK, NH, or HN as the G-targeting RVD (FIG. 19a). […] For each CACNA1C target site, four luciferase reporters were constructed: wild type genomic target, and wild type target with 2, 4, or all guanines mutated into adenines (FIG. 19a, G-to-A reporters), and compared the activity of each TALE using these reporters (FIG. 19a). […] Thus, focus was placed on the RVDs NN, NK, and NH in subsequent experiments to assess their usefulness in modulating transcription at endogenous human genome targets.
row,Sequence,binding signal
1,TCAACCCCTACCAACCCA,< 10 % of wild-type site activation
2,TCAACCCCTGCCGGCCCA,71.4 % reduction vs wild-type site
